The source of these data is the supplement of paper PMC3334620.

In all, about 33,000 sequences were measured (“E-score (-0.5 to 0.5)”: median about -0.012, highest 2% from about 0.27 on). This is one part of a sample in which the highest values are shown more often than they occur.

In the test the target is T1, Vhr1 (UniProt P40522).
T1 sequence: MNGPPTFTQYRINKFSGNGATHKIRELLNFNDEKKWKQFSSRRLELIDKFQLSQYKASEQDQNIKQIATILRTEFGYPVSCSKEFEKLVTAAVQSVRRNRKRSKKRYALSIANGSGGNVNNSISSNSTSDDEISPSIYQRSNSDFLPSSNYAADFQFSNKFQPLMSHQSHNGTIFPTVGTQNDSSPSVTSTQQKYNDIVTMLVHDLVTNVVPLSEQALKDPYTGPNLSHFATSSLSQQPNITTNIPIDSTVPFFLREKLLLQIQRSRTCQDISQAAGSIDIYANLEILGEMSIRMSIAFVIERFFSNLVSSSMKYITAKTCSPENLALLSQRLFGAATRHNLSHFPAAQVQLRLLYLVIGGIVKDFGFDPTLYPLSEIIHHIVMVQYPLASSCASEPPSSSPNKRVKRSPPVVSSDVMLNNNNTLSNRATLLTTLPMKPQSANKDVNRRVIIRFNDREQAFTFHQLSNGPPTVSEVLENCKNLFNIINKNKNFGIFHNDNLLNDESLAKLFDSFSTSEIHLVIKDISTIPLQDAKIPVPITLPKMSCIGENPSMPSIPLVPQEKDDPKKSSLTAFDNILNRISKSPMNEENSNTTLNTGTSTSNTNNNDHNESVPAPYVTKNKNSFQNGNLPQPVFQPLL
The experiment in a line: PBM E-score (8-mer binding enrichment) (E-score (-0.5 to 0.5)); higher = stronger / more preferred TF binding. The conditions noted are these: protein concentration: 200 nM; construct: GST-full length. The method, then:
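Universal 'all 10-mer' protein binding microarrays (Agilent AMADID 015681) probed with GST-tagged S. cerevisiae TFs (full-length or DBD) made by in vitro transcription/translation (PURExpress), about 100-200 nM. Bound TF was detected with fluorescent anti-GST. Each ungapped 8-mer (which stands for itself and its reverse complement) is scored by the PBM enrichment score (E-score), a modified Wilcoxon-Mann-Whitney statistic from -0.5 to +0.5, computed with the Universal PBM Analysis Suite. Scale: above 0.35 generally sequence-specific binding.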
Turning to CAAATTGA, the “PBM E-score” value is -0.124.

AGTCATGA: the “PBM E-score” value stood at 0.466.

As for ACCTCGCA, the “PBM E-score” value is -0.0858.

GGTGACCA: the “PBM E-score” value stood at -0.0328.

On to CCCACCCA, for which the “PBM E-score” value was 0.263.

For the sequence GCCCACCC, the “PBM E-score” value was 0.284.

As to GAACAATC, the “PBM E-score” value was -0.0437.

For the sequence ACATATCA, the “PBM E-score” value was found to be 0.281.

Consider ATGATTCA, for which the “PBM E-score” value is 0.443.

As to CCACACAG, the “PBM E-score” value was 0.165.

In the case of ACTCTCAG, the “PBM E-score” value turned out to be -0.0997.

Consider CCTCAGTC, for which the “PBM E-score” value is 0.0647.

GATGATGA: the “PBM E-score” value came out at 0.144.

With CTCACACA, the “PBM E-score” value was determined as 0.299.

GAGACTCC: the “PBM E-score” value was found to be 0.286.

Turning to AAGTCATG, the “PBM E-score” value was 0.41.

As to CCGGCCGG, the “PBM E-score” value was 0.282.

Consider CGGGAGTC, for which the “PBM E-score” value was determined as 0.386.

Take ACACCCAT: the “PBM E-score” value is 0.191.

As to CGAGTCTC, the “PBM E-score” value came to 0.0296.

In the case of ATAATCAA, the “PBM E-score” value was 0.0618.

Take GTGTGTTA: the “PBM E-score” value is 0.278.

AAGACCGG: the “PBM E-score” value was -0.166.

Take GCTAGCCA: the “PBM E-score” value is -0.17.

Turning to AGATTCAA, the “PBM E-score” value was determined as -0.133.

Regarding AACTATTG, the “PBM E-score” value is 0.13.

Take CTGATTGA: the “PBM E-score” value is 0.177.

Regarding ACCCATGA, the “PBM E-score” value was determined as 0.287.

Turning to CACAACGC, the “PBM E-score” value is 0.134.

In the case of GCGTTAAA, the “PBM E-score” value was found to be -0.0751.

Regarding CACGAGTG, the “PBM E-score” value stood at -0.0364.

Take ATTGTTTC: the “PBM E-score” value was found to be 0.217.

Turning to CAAGAGTC, the “PBM E-score” value turned out to be 0.296.

For the sequence GGAGTCCA, the “PBM E-score” value came to 0.163.

Regarding CCCAACAG, the “PBM E-score” value was -0.0293.

On to AAGCTCCA, for which the “PBM E-score” value is 0.111.

With AGGATGAT, the “PBM E-score” value is 0.309.

Turning to TATCACCA, the “PBM E-score” value was 0.0885.

For CCTTTGCC, the “PBM E-score” value is -0.17.

As to CATTAGCA, the “PBM E-score” value was -0.152.

On to ATTAGCTA, for which the “PBM E-score” value was 0.0108.

Take TCTAGAAA: the “PBM E-score” value is -0.272.

Consider CTAGTGGA, for which the “PBM E-score” value worked out at -0.162.

For ATCAGACC, the “PBM E-score” value was 0.0881.

As for GTATAGAC, the “PBM E-score” value worked out at 0.145.

Turning to CCATCTGC, the “PBM E-score” value came to 0.0983.

With TGACTCCA, the “PBM E-score” value was found to be 0.48.

As for ATGGAATA, the “PBM E-score” value turned out to be 0.117.

In the case of CCCCATGA, the “PBM E-score” value is 0.0682.

Take AGTCACCA: the “PBM E-score” value came out at 0.426.

For CCAATACG, the “PBM E-score” value was found to be -0.209.

As to CTCGAGAA, the “PBM E-score” value is -0.188.

Regarding AGACTCAG, the “PBM E-score” value was 0.242.

As for GGTGGGGA, the “PBM E-score” value stood at 0.378.

Turning to CGGCGGGC, the “PBM E-score” value stood at 0.221.

GCACTTGA: the “PBM E-score” value was -0.145.

Take GACTACCA: the “PBM E-score” value turned out to be 0.306.

Consider ACATTCAT, for which the “PBM E-score” value was 0.0173.

Turning to CTTAATCA, the “PBM E-score” value was 0.214.

For the sequence GCTTGCGA, the “PBM E-score” value came out at 0.295.

As to GGGACTCA, the “PBM E-score” value came out at 0.261.

On to CTGGCAAG, for which the “PBM E-score” value was determined as -0.21.

Turning to CCGGCCGA, the “PBM E-score” value is 0.031.

Regarding AATTGAGT, the “PBM E-score” value came to 0.272.

On to GATATACA, for which the “PBM E-score” value was 0.113.

Turning to ATTCATCC, the “PBM E-score” value stood at 0.0498.

GGTCATCA: the “PBM E-score” value worked out at 0.136.

Take CTGGAGTC: the “PBM E-score” value is 0.356.

CATGATTA: the “PBM E-score” value turned out to be 0.369.

As to ATTCTTAC, the “PBM E-score” value was determined as -0.00122.

As to CAGACTCC, the “PBM E-score” value turned out to be -0.0111.

Regarding ACTTCTTC, the “PBM E-score” value was -0.00857.

As to CATGATGA, the “PBM E-score” value is 0.254.

For ACGACTTG, the “PBM E-score” value came to -0.0454.

In the case of CACCAAGG, the “PBM E-score” value is 0.0118.

For AGCGACTG, the “PBM E-score” value is 0.194.

For CTGCCCCA, the “PBM E-score” value is 0.0236.

For TCCATGAA, the “PBM E-score” value amounted to 0.123.

As for GCATTGAC, the “PBM E-score” value worked out at -0.0613.

As for CCAGTGGA, the “PBM E-score” value was -0.118.

As to AAACGCAC, the “PBM E-score” value was 0.142.

With CCCATGGA, the “PBM E-score” value was 0.0783.

ACACTCCC: the “PBM E-score” value came to 0.0331.

As for AATGAGTA, the “PBM E-score” value is 0.223.

For CAATCACC, the “PBM E-score” value is 0.238.

Turning to GTCATGTA, the “PBM E-score” value came out at 0.141.
